GLP-1R inv ag: acts as inverse agonist at human GLP-1 receptor; 410,000 tested, 1.6% active; P43220; AID 624417; HEK293 GLP-1R CRE-luciferase, luminescence, 24 h; GLP-1R form is constitutively active; Potency, µM (highest dose often 38.3 µM), usual class: inhibitors; also: nearly all actives have a fitted effect of over 55% in size
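qHTS in 1536-well format: reporter HEK293 cells expressing constitutive GLP-1R activity in DMEM + 10% Nu serum, 24 hr with compounds at 37 deg C, luminescence read after 12 min with detection reagent.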
GLP-1R agonist: GLP-1 receptor (human) agonism. HEK293 GLP-1R CRE-luciferase, luminescence, 4-6 h; cells express a hypersensitive GLP-1R form. Potency, µM (highest dose often 45.6 µM), actives largely listed as activators. 380,000 tested, 0.007% active. AID 624172
HEK293 tox: cytotoxic in the GLP-1 receptor inverse agonist counter-screen | HEK293 cAMP-luciferase reporter cells, luminescence, 24 h | Potency, µM (series often up to 38.3 µM), most hits filed as inhibitors | 410,000 tested, 0.13% active;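 also: loss of luciferase light is scored as toxicity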
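Compound-treated cells are incubated 24 hr at 37 deg C under 5% CO2 after a 12 hour attachment period, then luciferase detection reagent is added and luminescence is measured following 12 min at room temperature; lowered signal indicates toxicity.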
RORgamma inh: ROR gamma (mouse) transcription inhibition; 310,000 tested, 5.4% active; AID 2551; Drosophila S2 Gal4-RORgamma UAS-luciferase reporter, 20 h; Potency, µM (highest dose often 53.6 µM), most hits filed as inhibitors; also: nearly all actives have a fitted effect of over 60% in size
Target sequence (P51450 whole entry, looked up, the tested form may be a part): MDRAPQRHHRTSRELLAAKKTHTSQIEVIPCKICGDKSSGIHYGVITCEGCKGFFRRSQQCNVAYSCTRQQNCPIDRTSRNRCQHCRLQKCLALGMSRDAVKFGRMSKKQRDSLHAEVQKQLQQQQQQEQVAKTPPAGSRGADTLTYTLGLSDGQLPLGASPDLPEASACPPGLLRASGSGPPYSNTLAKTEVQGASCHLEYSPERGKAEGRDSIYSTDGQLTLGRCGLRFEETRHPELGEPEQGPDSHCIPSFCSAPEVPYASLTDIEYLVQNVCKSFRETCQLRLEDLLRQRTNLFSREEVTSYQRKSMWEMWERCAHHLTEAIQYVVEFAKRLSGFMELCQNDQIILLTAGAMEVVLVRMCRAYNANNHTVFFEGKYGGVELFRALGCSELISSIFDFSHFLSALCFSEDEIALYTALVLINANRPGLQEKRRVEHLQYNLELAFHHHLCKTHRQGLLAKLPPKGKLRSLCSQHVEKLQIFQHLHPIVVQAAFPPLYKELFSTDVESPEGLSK
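Read-out: Photinus luciferase luminescence; inhibitors lower reporter signal. Insect Schneider cells with Gal4-ROR gamma fusion under metallothionein promoter, UAS reporter; 700 uM final copper sulfate induction, 20 hr, ambient temperature.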
VP16 counter: Gal4-VP16 reporter inhibition counter-screen. Drosophila S2 Gal4-VP16 UAS-luciferase, luminescence, 20 h. Potency, µM (series often up to 53.6 µM), most hits filed as inhibitors. 310,000 tested, 3.5% active. AID 2546;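 also: Gal4-VP16 expression switched on by copper sulfate through the metallothionein promoter; nearly all actives have a fitted effect of over 50% in size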
Hits are given with their value; 0 = inactive; ? = inconclusive; - = no result given; ! = not confirmed by another sample; [ ] = remark or other dose. Shown are actives, neighbours in structure and some others; about 5.9% of the full set was active somewhere. Calls follow the shape of the dose curve; as a rule, active = well fitted curve in the direction sought with a large enough effect; inconclusive = small, poorly fitted or top-dose-only effect, or another doubt; inactive = no such curve, though single readings can be large; an effect the other way counts as inactive or inconclusive.

SMILES	GLP-1R inv ag	GLP-1R agonist	HEK293 tox	RORgamma inh	VP16 counter
O=C(NCc1c(-n2cccc2)sc2c1CCCC2)Nc1cccc(C(F)(F)F)c1	?	-	0	-	-
COC(=O)C1=CO[C@@H](C)[C@@H]2CN3CC[C@]4(C(=O)Nc5c4ccc(OC)c5OC)[C@H]3C[C@H]12	-	-	-	0	0
Nc1nc(F)nc2c1ncn2[C@@H]1O[C@H](CO)[C@@H](O)[C@H]1O	2µM	0	?	0	0
CCOc1ccc(-c2cc(C(=O)N3CCN(c4cccc(C(F)(F)F)c4)CC3)c3ccccc3n2)cc1	?	-	0	-	-
Cn1c(=O)cc(OCCCC(=O)N2CCC3(CC2)OCCO3)c2ccccc21	0	0	0	?	0
Cc1cccc(NC(=O)c2cccc(NS(=O)(=O)c3ccc(Cl)cc3)c2)c1	?	0	0	0	?
CCOC(=O)[C@]12Cc3cc(Cl)ccc3[C@H]1N(C1CCCCC1)C(=O)c1ccccc12	4.5µM	0	?	-	-
CC(C)C[C@H](NC(=O)[C@H](Cc1ccccc1)NC(=O)CNC(=O)[C@@H](COC(C)(C)C)NC(=O)[C@@H](N)Cc1ccc(O)cc1)C(=O)N[C@H](C(=O)O)[C@@H](C)OC(C)(C)C	-	-	-	0	0
CC(C)(C)OC(=O)C(Br)CCBr (stereo unspecified)	-	-	-	0	0
CC(C)(C)c1cc(O)ccc1O	-	0	-	3.5µM!	3.2µM
OC[C@H]1O[C@@H](n2cnc3cc(Cl)c(Cl)cc32)[C@H](O)[C@@H]1O	0	0	0	-	-
Cc1ccc(/C=C/C(=O)c2ccccc(=O)c2O)c(C)c1	?	0	?	7.08µM	?
CCC(C)NC(=O)c1c(N)n(CC2CCCO2)c2nc3ccccc3nc12 (stereo unspecified)	7.94µM	0	0	0[10 µM]	0
COC(=O)C12CC3=C[C@H](CC3=O)Cc3ccccc3[C@@H]1CNC2=O (stereo partly specified)	-	-	-	0	0
ClC1=C(Cl)C(Cl)(Cl)C(Cl)=C1Cl	-	-	-	17.8µM	?
OC[C@H]1O[C@@H](n2cnc3cc(Cl)c(Cl)cc32)[C@H](O)[C@H]1O	-	-	-	?	7.94µM
CN1CCN(c2ccc(NC(=O)C(C)(C)C)cc2)CC1	0	0	0	0	0
COc1ccc(C[C@@H]2c3cc(O)c(OC)cc3CCN2C)cc1O	0	0	0	0	0
CC(=O)Nc1ccc(CC(=O)N2CCN(Cc3ccccc3)CC2)cc1	0	0	0	0	0
CCCCNc1ccc2c3c(cccc13)C(=O)N(CCCC)C2=O	7.1µM	0	0	0	0
O=C(NC(=S)Nc1nc(-c2ccccc2)cs1)c1cncc(Br)c1	0	0	?	1.58µM	?
CC(C)(C)P(=O)(NCc1ccccc1)c1ccccc1 (stereo unspecified)	0	0	0	0	0
O=C(CCl)c1ccc(Cl)cc1Cl	-	0	-	8.9µM	?
COc1ccc(O)c2c(=O)c3c(OC)cc4c(c3oc12)C1C=COC1O4 (stereo unspecified)	0	0	0	0.708µM	?
O=[N+]([O-])c1ccc2nc(CCCc3nc4ccc([N+](=O)[O-])cc4[nH]3)[nH]c2c1	0	0	0	?	0
SMILES	GLP-1R inv ag	GLP-1R agonist	HEK293 tox	RORgamma inh	VP16 counter
Cc1ccccc1NC(=S)N1CCN(c2ccccc2C)CC1	0	0	?	2.82µM	5.62µM
S=c1[nH]nc(-c2ccco2)n1Cc1ccccc1	0	0	0	?	0
O=C1OC(c2cc(I)c(O)c(I)c2)(c2cc(I)c(O)c(I)c2)c2ccccc21	-	0	-	0	?
COc1ccc(C2CN(C)CC2C(=O)c2ccc(C)cc2)cc1Cl (stereo unspecified)	10µM	0	0	0	0
Cc1cccc(C(=O)NC(=S)Nc2cccc3nc(C)ccc23)c1	?	0	?	7.1µM	10µM
C/C(CC(=O)Nc1ccc(Cl)c(C(F)(F)F)c1)=N\NC(N)=S	10µM	0	?	11.2µM	?
CCCCCCCC/C=C\CCCCCCCC(=O)OC[C@@H](COP(O)(O)=S)OC	-	-	-	0	0
CC(C)C(=O)NC(=S)N(Cc1ccccc1)Cc1ccccc1	?	0	?	2.8µM	5µM
CN1CCN(c2ccc(NC(=S)NC(=O)/C=C/c3ccco3)cc2)CC1	0	0	?	11.2µM	11.2µM
O=C(NCC1=C(c2ccc3ccccc3c2)C[C@@H]2CC[C@H]1N2Cc1ccco1)c1ccncc1	?	0	0	-	-
CN1C(=O)C(=Cc2ccc(-c3cccc(Cl)c3)o2)C(=O)N(C)C1=O	-	-	-	0	0
Cc1nc2ccccc2c(=O)n1-c1ccccc1Cl	-	0	-	-	-
C=C1C(=O)O[C@@H]2C[C@@H](C)[C@H]3C=CC(=O)[C@]3(O)C[C@@H]12	0	0	0	7.08µM	?
CCC(C)n1c(=O)[nH]c(C)c(Br)c1=O (stereo unspecified)	-	-	-	0	0
CCc1ccc(OCC(=O)NC(NC(=S)Nc2ccccc2C)C(Cl)(Cl)Cl)cc1 (stereo unspecified)	?	0	?	6.3µM	5µM
CCN(CC)CCNC(=O)c1nn(-c2ccc(Cl)cc2)c2c1CCc1cc(OC)ccc1-2	4.5µM	0	?	-	-
CCOC(=O)c1cccc(NC2c3ccccc3C(=O)N2Cc2ccco2)c1 (stereo unspecified)	0	0	0	?	13µM
CC(=O)NN1C(=O)/C(=C/c2ccc(Br)o2)SC1=S	0	0	0	0	0
Cc1ccc(NC(=S)NC2CC3CCC(C2)N3Cc2ccco2)cc1C (stereo unspecified)	0	0	0	14.1µM	0
Cl/C=C/Cl	-	-	-	0	0
Cc1ccc(C(C)C)c(OCCn2c(=O)oc3ccccc32)c1	?	0	0	10µM	?
COc1ccc(C[C@H]2NC[C@H](O)[C@H]2OC(C)=O)cc1	0	0	0	-	-
CCc1cc(C(=O)N2CCN(c3ccccc3OC)CC2)sc1C	?	0	?	0	0
CCCCn1c(O)c(C=NC2CC3CCC2(C)C3(C)C)c(=O)[nH]c1=O (stereo unspecified)	5.62µM	0	0	0	0
O=C(NC(=S)Nc1ccccc1N1CCCC1)c1ccccc1Br	-	-	-	2.8µM	2.8µM
O=c1c2ccccc2nc(/C=C/c2ccccc2)n1-c1ccc(O)cc1	5.6µM	0	0	0	0
CCC1(CCC(C)C)C(=O)NC(=O)NC1=O	-	0	-	-	-
COC(=O)C1=C(c2ccc(Cl)c(C(F)(F)F)c2)C[C@@H]2CC[C@H]1N2C(=O)N1CCCC1	?	0	0	-	-
COc1ccc(C(C)=O)cc1CN1CC=C(c2ccccc2)CC1	0	0	0	0	0
c1ccc(-c2nccc(-c3ccco3)n2)nc1	?	0	?	13µM	0

Assay outcomes deposited in PubChem by National Center for Advancing Translational Sciences (NCATS).
